Laboratory results: PubChem BioAssay (NCATS)
Where “and” joins values, the source holds several entries; their conditions need not be identical. Equal values may be shown once. Records with an inconclusive call do not appear. Some compounds were tested as several samples or in several runs, with calls that do not always agree. Calls of active or inactive are those of the source. Unless noted, calls follow the shape of the dose curve; as a rule, active = well fitted curve in either direction with a large enough effect (not every such curve was filed as active); inconclusive = small, poorly fitted or top-dose-only effect, or another doubt; inactive = flat fitted curve, though single readings scatter.

How the values were obtained:
[1] = AP1 Signaling Pathway (AID 357); details: ME-180 AP-1-bla reporter, EGF-induced, beta-lactamase ratio, 5 h;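 also: ME-180 reporter cells stimulated with EGF at its EC50 level; % is scaled to controls: 0 for no effect and ±100 for the full control effect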
In short: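 A ratiometric CCF4 readout (405 nm excitation; 460 and 530 nm emission) quantified AP-1-driven beta-lactamase in ME-180 cells after 5 h with compound and EC50 EGF; AC50 values were derived for activators and inhibitors.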

[2] = target: Cytochrome P450 1A2 (Homo sapiens) (UniProt P05177); experiment: p450-cyp1a2 (AID 410; calls by dose curve; also: potency is read from the fitted curve at half-maximal effect;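 as to activity change, negative = inhibition: -100% = full effect of reference inhibitor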)
In short: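 Inhibition was calculated relative to 57 uM furafylline (full inhibition). The reaction used human CYP1A2 at 20nM with Luciferin-ME at its Km, 100uM, driven by an NADPH-regenerating system for 60 min at room temperature.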

[3] = NFAT Signaling Pathway (AID 444); details: Jurkat NFAT-bla M1, carbachol, beta-lactamase ratio, 5 h;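 also: carbachol stimulus at about its EC50 of 1 µM final; % is scaled to controls: 0 for no effect and ±100 for the full control effect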
In short: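 Jurkat cells with NFAT-driven β-lactamase reporter and co-expressed M1 receptor, stimulated with carbachol (final 1 uM, ~EC50), compound titration, 5 h at 37 °C. CCF4 loaded 1 h at RT; 460/530 nm ratio gave %activity and AC50.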

[4] = Stat Signaling Pathway (AID 446); details: ME-180 SIE beta-lactamase reporter, IL-6 stimulated, 5 h;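 also: ME-180 cervical cancer cells given 40 pM IL-6 alongside compound; SIE-controlled beta-lactamase reporter measured as 460/530 nm FRET emission ratio; % is scaled to controls: 0 for no effect and ±100 for the full control effect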
In short: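 Reporter line: ME-180 cervical carcinoma, SIE-beta-lactamase. Treatment: compound with 40 pM IL-6, 5 hrs, 37 C, in low-serum OPTI-MEM with 10 mM HEPES pH 7.3. Detection: 460/530 nm fluorescence.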

[5] = target: Glucocorticoid receptor (Homo sapiens) (UniProt P04150); experiment: GR-GFP Redistribution (AID 450;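 active = compounds whose dose series gives a full or clear partial fitted curve of increased nuclear translocation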; also: potency is read from the fitted curve at half-maximal effect); details: U2OS GR-GFP nuclear translocation, laser cytometry, 2 h
[6] = target: Glucocorticoid receptor (Homo sapiens) (UniProt P04150); experiment: GR-EFC Redistribution (AID 451; calls by dose curve; also: potency is read from the fitted curve at half-maximal effect); details: CHO-K1 GR-EFC translocation, beta-gal luminescence, 2 h
In short: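 CHO-K1 cells expressing nuclear EA and GR-ED fragments of b-gal; compounds titrated up to 46 uM final, 2 h at 37 C. GR nuclear translocation read as complemented b-gal luminescence after 1 h RT detection.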

[7] = target: Mitogen-activated protein kinase 10 (Mus musculus) (UniProt Q61831); experiment: JNK3 AlphaScreen Assay (AID 530);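 also: kinase came from lysate of stimulated human HepG2 cells; signal reports phosphorylation of biotinylated GST-cJun 1-79 at Ser73 with 10 µM ATP; % is scaled to controls: 0 for no effect and ±100 for the full control effect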
In short: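 qHTS format: compounds tested as titrations against IL-1beta/TNF-alpha-activated HepG2 lysate JNK3 with biotin-GST-cJun substrate and 10 uM ATP at room temperature. Loss of anti-phospho-cJun AlphaScreen signal indicates inhibition.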

[8] = target: 3',5'-cyclic-AMP phosphodiesterase 4B (Homo sapiens) (UniProt Q07343); experiment: qHTS Assay for Inhibitors of PDE-IV (AID 607; active = well fitted activation curve with a large enough effect in the main read-out, with a control signal flat, not every such curve was filed as active; also: % of control where 0% means no effect)
In short: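 Cell-based read-out of cAMP via a modified cyclic nucleotide-gated channel and membrane potential dye (535/590 nm) in HEK293 cells expressing PDE4 endogenously. Compounds tested up to 22.9 uM final; 100 uM RO 20-1724 reference.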

[9] = target: alpha-glucosidase (Oryza sativa, rice) (UniProt Q653V4); experiment: Counterscreen for Glucocerebrosidase Inhibitors: qHTS Assay for Rice alpha-Glucosidase at pH 5.0 (AID 997; active = well fitted curve in the direction sought with a large enough effect; an effect the other way counts as inactive or inconclusive;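 also: 0% = full activity with enzyme and -100% = basal without enzyme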)
In short: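 Rice alpha-glucosidase (4 nM final) with 400 uM 4-methylumbelliferyl-alpha-D-glucopyranoside in citrate buffer pH 5.0, 20 min at room temperature, stopped at pH 10; fluorescence 365/440 nm, compounds 0.7 nM–77 uM, AC50 from Hill fits.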

[10] = qHTS Assay for Lipid Storage Modulators (AID 1519; calls by dose curve); details: Drosophila S3 cells, BODIPY lipid droplet/cell ratio, laser cytometry, cells loaded with oleic acid
In short: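 Cells seeded at 5,000 per well were treated with compounds over a concentration series and loaded with oleic acid (400 uM, as added). Lipid droplet fluorescence (488 nm excitation, 500-530 nm channel) was read by laser-scanning cytometry and normalized to 20 uM Triacsin C.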

[11] = target: ATP-dependent 6-phosphofructokinase (Trypanosoma brucei brucei) (UniProt O15648); experiment: qHTS Assay to Find Inhibitors of T. brucei phosphofructokinase: hit validation (AID 492961; active = well fitted curve in the direction sought with a large enough effect; an effect the other way counts as inactive or inconclusive; also: % is scaled to controls: 0 for no effect and ±100 for the full control effect)
In short: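 Luminescence from ADP-Glo reports ADP generated as T. brucei PFK (1.25 nM) phosphorylates 0.5 mM fructose-6-phosphate using 0.1 mM ATP. Reactions ran 45 min at room temperature, pH 8.0.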

[12] = target: Ubiquitin carboxyl-terminal hydrolase 1 (Homo sapiens) (UniProt O94782); experiment: Inhibitors of USP1/UAF1: Pilot qHTS (AID 504865; active = well fitted curve in the direction sought with a large enough effect; an effect the other way counts as inactive or inconclusive;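 also: rhodamine fluorescence freed from ubiquitin-rhodamine substrate followed over time; top concentration of the series differs between compounds; % is scaled to controls: 0 for no effect and ±100 for the full control effect; nearly all actives have a fitted effect of over 35% in size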)
In short: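 USP1/UAF1 complex at 1 nM preincubated 15 min at room temperature with compound, then Ub-Rho substrate added at 150 nM final. Fluorescence (480/540 nm) read kinetically in 50 mM HEPES pH 7.8, 0.5 mM EDTA, 1 mM TCEP, 0.1 mg/ml BSA, 0.01% Tween-20.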

[13] = target: Luciferin 4-monooxygenase (Photinus pyralis) (UniProt P08659); experiment: Biochemical firefly luciferase enzyme assay for NPC (AID 624030; active = well fitted curve in the direction sought with a large enough effect; an effect the other way counts as inactive or inconclusive;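 also: purified P. pyralis luciferase at 10 nM with luciferin and ATP substrate; 0% = DMSO and -100% = full luciferase inhibition by PTC124 control; nearly all actives have a fitted effect of over 70% in size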)
In short: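 Purified P. pyralis luciferase at 10 nM in 50 mM Tris Acetate (final), luminescence read within 5 minutes of enzyme addition to compounds. Activity normalised to PTC124 versus DMSO; concentration-response curves classed by r2, magnitude and activity.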

[14] = qHTS profiling for inhibitors of Plasmodium falciparum proliferation (AID 504749; active = well fitted curve in the direction sought with a large enough effect; an effect the other way counts as inactive or inconclusive;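 also: 0% = DMSO vehicle and full inhibition = artemisinin control; nearly all actives have a fitted effect of over 60% in size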); details: P. falciparum in erythrocytes, SYBR Green DNA, 72 h, at 28.7 µM (top of the series)
In short: (§1)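 Readout was DNA-dye fluorescence from lysed cultures, ex 485/em 535 nm. Parasitized red cells had grown 72 h with compound; data scaled between 0.29 uM artemisinin and DMSO wells and corrected using vehicle-only plates.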

AS120 = experiment: as above; details: P. falciparum in erythrocytes, SYBR Green DNA, 72 h; series mostly up to 28.7 µM
In short: as §1

CP238 = experiment: as above; details: P. falciparum in erythrocytes, SYBR Green DNA, 72 h; series mostly up to 12.8 µM
In short: as §1

CP250 = experiment: as above; details: P. falciparum in erythrocytes, SYBR Green DNA, 72 h; series mostly up to 12.8 µM
In short: as §1

CP262 = experiment: as above; details: P. falciparum in erythrocytes, SYBR Green DNA, 72 h; series mostly up to 12.8 µM
In short: as §1

CP265 = experiment: as above; details: P. falciparum in erythrocytes, SYBR Green DNA, 72 h; series mostly up to 12.8 µM
In short: as §1

FAB9 = experiment: as above; details: P. falciparum in erythrocytes, SYBR Green DNA, 72 h; series mostly up to 12.8 µM
In short: as §1

[15] = measured here: cell count channel max response
[16] = measured here: lipid channel max response

Chain of 3',5'-cyclic-AMP phosphodiesterase 4B (Homo sapiens) (Q07343 whole entry, looked up): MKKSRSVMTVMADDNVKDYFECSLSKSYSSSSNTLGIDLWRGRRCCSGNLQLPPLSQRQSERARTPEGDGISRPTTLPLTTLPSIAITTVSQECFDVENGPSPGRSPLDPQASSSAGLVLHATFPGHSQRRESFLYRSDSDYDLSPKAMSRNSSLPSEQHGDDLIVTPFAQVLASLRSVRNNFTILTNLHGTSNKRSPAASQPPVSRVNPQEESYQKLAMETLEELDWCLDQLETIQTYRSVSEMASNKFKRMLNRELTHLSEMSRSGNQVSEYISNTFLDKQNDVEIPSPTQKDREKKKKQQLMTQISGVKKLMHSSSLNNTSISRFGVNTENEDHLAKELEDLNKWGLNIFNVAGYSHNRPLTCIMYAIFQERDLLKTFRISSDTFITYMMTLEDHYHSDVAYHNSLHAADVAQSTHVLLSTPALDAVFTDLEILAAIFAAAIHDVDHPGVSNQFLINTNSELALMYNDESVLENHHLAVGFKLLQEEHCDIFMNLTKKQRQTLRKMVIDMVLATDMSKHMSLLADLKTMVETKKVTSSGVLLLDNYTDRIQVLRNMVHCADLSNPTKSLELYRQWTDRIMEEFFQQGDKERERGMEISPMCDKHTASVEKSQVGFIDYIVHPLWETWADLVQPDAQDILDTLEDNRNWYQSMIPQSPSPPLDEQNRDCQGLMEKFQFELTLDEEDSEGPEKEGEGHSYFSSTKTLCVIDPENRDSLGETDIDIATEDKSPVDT
Chain of Ubiquitin carboxyl-terminal hydrolase 1 (Homo sapiens) (O94782 whole entry, looked up): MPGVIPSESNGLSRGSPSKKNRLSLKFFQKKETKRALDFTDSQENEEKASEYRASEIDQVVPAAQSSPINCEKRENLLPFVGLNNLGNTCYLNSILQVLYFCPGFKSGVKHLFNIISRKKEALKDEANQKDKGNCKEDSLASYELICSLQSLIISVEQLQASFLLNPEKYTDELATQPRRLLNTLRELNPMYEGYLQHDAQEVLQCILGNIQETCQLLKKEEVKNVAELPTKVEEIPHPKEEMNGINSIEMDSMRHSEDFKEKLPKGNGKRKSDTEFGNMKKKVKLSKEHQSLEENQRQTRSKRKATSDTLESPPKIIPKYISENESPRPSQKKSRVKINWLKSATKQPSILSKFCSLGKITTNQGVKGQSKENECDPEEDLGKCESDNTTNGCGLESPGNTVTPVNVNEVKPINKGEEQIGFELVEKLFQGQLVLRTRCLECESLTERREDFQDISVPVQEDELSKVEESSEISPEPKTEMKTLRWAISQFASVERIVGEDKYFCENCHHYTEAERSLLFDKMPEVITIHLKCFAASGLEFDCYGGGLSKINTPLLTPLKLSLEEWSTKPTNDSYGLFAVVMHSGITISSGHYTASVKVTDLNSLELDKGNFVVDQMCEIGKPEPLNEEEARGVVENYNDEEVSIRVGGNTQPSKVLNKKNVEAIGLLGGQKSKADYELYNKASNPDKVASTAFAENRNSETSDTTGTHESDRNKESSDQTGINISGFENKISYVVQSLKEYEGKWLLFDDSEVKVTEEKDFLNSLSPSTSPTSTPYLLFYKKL
Chain of Cytochrome P450 1A2 (Homo sapiens) (P05177 whole entry, looked up): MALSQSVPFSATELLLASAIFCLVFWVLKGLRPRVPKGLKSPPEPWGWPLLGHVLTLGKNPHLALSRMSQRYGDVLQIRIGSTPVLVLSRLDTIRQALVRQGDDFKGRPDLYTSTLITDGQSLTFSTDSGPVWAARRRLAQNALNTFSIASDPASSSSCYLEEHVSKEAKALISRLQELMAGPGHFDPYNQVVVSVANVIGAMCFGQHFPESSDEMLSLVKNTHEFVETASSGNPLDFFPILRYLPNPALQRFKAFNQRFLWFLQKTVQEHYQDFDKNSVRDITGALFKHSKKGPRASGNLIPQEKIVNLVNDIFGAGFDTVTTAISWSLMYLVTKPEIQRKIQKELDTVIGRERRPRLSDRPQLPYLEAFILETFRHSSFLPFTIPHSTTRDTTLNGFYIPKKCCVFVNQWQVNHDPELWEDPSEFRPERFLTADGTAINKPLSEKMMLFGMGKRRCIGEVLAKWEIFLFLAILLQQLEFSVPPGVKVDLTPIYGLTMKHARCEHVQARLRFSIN
Chain of Glucocorticoid receptor (Homo sapiens) (P04150 whole entry, looked up, the tested form may be a part): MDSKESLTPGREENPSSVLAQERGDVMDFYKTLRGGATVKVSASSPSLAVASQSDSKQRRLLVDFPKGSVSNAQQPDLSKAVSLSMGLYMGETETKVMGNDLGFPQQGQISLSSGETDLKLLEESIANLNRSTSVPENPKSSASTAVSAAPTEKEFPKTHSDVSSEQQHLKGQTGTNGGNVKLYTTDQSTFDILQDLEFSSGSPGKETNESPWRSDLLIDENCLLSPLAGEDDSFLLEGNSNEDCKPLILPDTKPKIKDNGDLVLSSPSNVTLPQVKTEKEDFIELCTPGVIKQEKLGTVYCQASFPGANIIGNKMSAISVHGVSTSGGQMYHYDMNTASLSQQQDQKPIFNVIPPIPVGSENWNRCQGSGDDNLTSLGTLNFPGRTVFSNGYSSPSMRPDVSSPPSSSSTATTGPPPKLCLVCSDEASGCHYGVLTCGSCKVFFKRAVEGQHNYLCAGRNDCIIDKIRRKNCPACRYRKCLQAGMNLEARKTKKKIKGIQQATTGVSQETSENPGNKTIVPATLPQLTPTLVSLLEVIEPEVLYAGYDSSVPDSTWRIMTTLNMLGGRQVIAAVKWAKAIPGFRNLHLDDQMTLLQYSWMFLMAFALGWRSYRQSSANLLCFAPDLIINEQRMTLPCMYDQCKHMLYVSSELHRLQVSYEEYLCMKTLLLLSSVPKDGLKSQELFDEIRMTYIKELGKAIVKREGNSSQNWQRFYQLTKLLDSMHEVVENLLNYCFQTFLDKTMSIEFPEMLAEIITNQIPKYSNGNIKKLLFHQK
Chain of ATP-dependent 6-phosphofructokinase (Trypanosoma brucei brucei) (O15648 whole entry, looked up): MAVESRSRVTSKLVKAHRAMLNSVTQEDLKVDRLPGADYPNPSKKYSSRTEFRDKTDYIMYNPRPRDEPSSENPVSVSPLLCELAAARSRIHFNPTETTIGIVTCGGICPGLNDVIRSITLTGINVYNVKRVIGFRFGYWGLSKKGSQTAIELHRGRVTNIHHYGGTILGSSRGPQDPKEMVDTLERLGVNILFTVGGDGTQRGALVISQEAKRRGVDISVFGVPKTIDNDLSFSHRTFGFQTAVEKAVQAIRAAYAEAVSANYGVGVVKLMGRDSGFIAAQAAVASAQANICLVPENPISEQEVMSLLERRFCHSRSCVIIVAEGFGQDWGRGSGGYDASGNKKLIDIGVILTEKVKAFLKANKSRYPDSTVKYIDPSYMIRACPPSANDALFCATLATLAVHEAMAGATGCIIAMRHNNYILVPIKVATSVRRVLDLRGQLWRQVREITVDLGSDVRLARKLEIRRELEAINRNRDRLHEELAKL
Chain of Luciferin 4-monooxygenase (Photinus pyralis) (P08659 whole entry, looked up): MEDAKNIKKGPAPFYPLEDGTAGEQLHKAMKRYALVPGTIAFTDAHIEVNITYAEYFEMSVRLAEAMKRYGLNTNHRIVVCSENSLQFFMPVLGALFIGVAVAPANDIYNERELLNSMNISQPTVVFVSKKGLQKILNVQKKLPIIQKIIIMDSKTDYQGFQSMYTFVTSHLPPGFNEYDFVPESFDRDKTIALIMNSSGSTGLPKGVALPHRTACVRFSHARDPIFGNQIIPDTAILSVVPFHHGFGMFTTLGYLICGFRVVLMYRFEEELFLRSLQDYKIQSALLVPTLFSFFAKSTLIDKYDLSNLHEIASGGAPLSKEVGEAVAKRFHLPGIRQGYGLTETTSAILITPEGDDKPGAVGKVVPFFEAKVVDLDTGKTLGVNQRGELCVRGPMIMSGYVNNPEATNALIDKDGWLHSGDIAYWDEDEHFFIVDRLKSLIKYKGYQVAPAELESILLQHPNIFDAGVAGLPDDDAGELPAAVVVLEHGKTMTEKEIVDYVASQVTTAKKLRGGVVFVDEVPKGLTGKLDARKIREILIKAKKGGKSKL

CCCN[C@@H](C)C(=O)Nc1ccccc1C
11.7%: max response [10, 15]
11.2%: max response [10, 16]
inactive: activity change, negative = inhibition ([1]; at 17.2 µM (top of the series)) -5.22% | activity change, negative = inhibition ([1]; at 38 µM (top of the series)) 7.83% | Potency [2] | activity change, negative = inhibition ([3]; at 17.2 µM (top of the series)) -7.99% | activity change, negative = inhibition ([3]; at 38 µM (top of the series)) 0.91% | activity, negative = inhibition ([4]; at 17.2 µM (top of the series)) -2.53% | activity, negative = inhibition ([4]; at 38 µM (top of the series)) -11.1% | Potency [5] > 46 µM and > 20.6 µM | Potency [6] > 46 µM and > 20.6 µM | Potency [7] | Potency [8] | outcome [9] | activity change, negative = inhibition ([10]; at 25.7 µM (top of the series)) -0.0308% | outcome [11] | Potency [12] | outcome [13] | activity, negative = inhibition ([14]; parasite line A) 7.59% | activity, negative = inhibition ([14]; parasite line B) 9.71% | Potency (AS120) | Potency (CP238) | Potency (CP250) | Potency (CP262) | Potency (CP265) | Potency (FAB9)

CO/N=C(\C(=O)N[C@@H]1C(=O)N2C(C(=O)O)=C(COC(C)=O)CS[C@@H]12)c1csc(N)n1
inactive and 12.6 µM (active): Potency [2]
-14.6%: max response [10, 16]
inactive: activity change, negative = inhibition ([1]; at 17.2 µM (top of the series)) -5.85% | activity change, negative = inhibition ([1]; at 38 µM (top of the series)) -1.56% | activity change, negative = inhibition ([3]; at 17.2 µM (top of the series)) -7.64% | activity change, negative = inhibition ([3]; at 38 µM (top of the series)) 3.41% | activity, negative = inhibition ([4]; at 17.2 µM (top of the series)) 3.57% | activity, negative = inhibition ([4]; at 38 µM (top of the series)) -20.5% | Potency [5] > 46 µM and > 20.6 µM | Potency [6] > 46 µM and > 20.6 µM | Potency [7] | Potency [8] | outcome [9] | activity change, negative = inhibition ([10]; at 25.7 µM (top of the series)) -0.702% | outcome [11] | Potency [12] | outcome [13] | activity, negative = inhibition ([14]; parasite line A) 7.66% | activity, negative = inhibition ([14]; parasite line B) -2.07% | Potency (AS120) | Potency (CP238) | Potency (CP250) | Potency (CP262) | Potency (CP265) | Potency (FAB9)
-14.1%: max response [10, 15]

Cc1cccc(C)c1OC[C@H](C)N
-6.28%: max response [10, 16]
inactive: activity change, negative = inhibition ([1]; at 17.2 µM (top of the series)) 5.64% | activity change, negative = inhibition ([1]; at 38 µM (top of the series)) 1.06% | activity change, negative = inhibition ([3]; at 17.2 µM (top of the series)) 1.67% | activity change, negative = inhibition ([3]; at 38 µM (top of the series)) 15.4% | activity, negative = inhibition ([4]; at 17.2 µM (top of the series)) 3.2% | activity, negative = inhibition ([4]; at 38 µM (top of the series)) -14.2% | Potency [7] | Potency [8] | outcome [9] | activity change, negative = inhibition ([10]; at 25.7 µM (top of the series)) -0.862% | Potency [12]
-4.34%: max response [10, 15]
active: Potency [2] 2.51 µM and 398 nM

COC(=O)N1CCC2(CC1)CN(c1ccncc1)C2
12.9%: max response [10, 16]
inactive: Potency [2] | activity, negative = inhibition ([4]; at 7.69 µM (top of the series) unless noted) -7.68% | Potency [6] > 46 µM | Potency [7] | Potency [8] | activity change, negative = inhibition ([10]; at 57.5 µM (top of the series)) 3.84%
7.79%: max response [10, 15]

O=c1c(-c2cccs2)nc2cnc(Oc3cccc(Cl)c3)nc2n1C1CC1
inactive: Potency [5] > 9.22 µM | Potency [6] > 46 µM | Potency [7] | activity change, negative = inhibition ([10]; at 57.5 µM (top of the series)) -23.5%
-23.3%: max response [10, 16]
0.533%: max response [10, 15]
